The list is not random: actives were taken first. Their share in the collection is about 6%.
D1 agonist: agonists of human D1 dopamine receptor | activation, % at 2 µM | P21728 | AID 504660 | HEK293 T-REx D1 cells, calcium flux, agonist mode | 360,000 tested, 1% active; in the data active means activation above about 30%; further: 0% is about no effect
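Tetracycline-induced HEK293 TREx D1 cells, force-coupled to calcium signalling, were dye-loaded with a no-wash calcium kit. Compound was pin-added after a 10 s baseline. Fluorescence was read kinetically at 1 cycle/s for 180 s, with calcium rises flagged as agonism.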
D3 antag: antagonists of human D3 dopamine receptor; P35462; 360,000 tested, 2.5% active; max response, negative = inhibition, %; D3R cells, DiscoveRx beta-arrestin luminescence, antagonist mode; stronger effect = lower value; in the data active means max response below about -50%; inconclusive means no clear call, values can overlap the other calls; further: on the % scale 0 is the no-effect control and ±100 the full control effect
Target sequence (P35462 whole entry, looked up): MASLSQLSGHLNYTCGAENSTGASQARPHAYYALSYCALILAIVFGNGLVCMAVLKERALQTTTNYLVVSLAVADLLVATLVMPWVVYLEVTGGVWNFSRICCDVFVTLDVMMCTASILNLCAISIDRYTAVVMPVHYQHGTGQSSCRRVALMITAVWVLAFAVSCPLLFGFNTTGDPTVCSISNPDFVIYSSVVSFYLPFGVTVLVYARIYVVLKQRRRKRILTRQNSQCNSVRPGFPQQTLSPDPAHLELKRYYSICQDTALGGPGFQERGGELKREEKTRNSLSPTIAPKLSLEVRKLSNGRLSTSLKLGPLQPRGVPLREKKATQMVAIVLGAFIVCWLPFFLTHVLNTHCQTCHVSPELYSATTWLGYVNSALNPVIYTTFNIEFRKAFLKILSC
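Cells expressing the human receptor were seeded at 1500 cells/well, incubated overnight at 37 degrees C in 5% CO2, then exposed to library compounds with dopamine controls for 90 minutes at 37 degrees C before luminescent detection.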
D1 antagonist: human D1 dopamine receptor antagonism. HEK293 TREx D1 cells, calcium flux, dopamine EC80; stronger effect = lower value. activity change, negative = inhibition, % at 10 µM. 360,000 tested, 3.2% active; in the data active means activity change below about -30%; further: on the % scale 0 is the no-effect control and ±100 the full control effect
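Cells carrying a force-coupled, tetracycline-inducible human D1 receptor report calcium flux. Each well gets a 10 s baseline, compound with 180 s monitoring, then an EC80 dopamine stimulus with a second 180 s kinetic read.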
D1 potentiator: human D1 dopamine receptor positive modulation; P21728; potentiation, % at 10 µM; HEK293 TREx D1 cells, calcium flux, dopamine EC20 potentiation; 360,000 tested, 0.036% active; in the data active means potentiation above about 30%; further: 0% is about no effect
D3 ag: activates the human D3 dopamine receptor; P35462; D3R DiscoveRx beta-arrestin cells, luminescence, 90 min; max activation, %; 410,000 tested, 0.58% active; in the data active means max activation above about 30%; further: 0% is about no effect
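Agonist-mode cell screen: cells plated at 1500/well and incubated overnight at 37 °C, then exposed to library compounds for 90 min at 37 °C. Detection reagent was added for 30–60 min at room temperature, and luminescence was read.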
An asterisk follows results filed as active; u = inconclusive; x = not tested or not shown.

SMILES	D1 agonist	D3 antag	D1 antagonist	D1 potentiator	D3 ag
COCCNC(=S)N(CCc1c(C)[nH]c2ccc(F)cc12)Cc1cccs1	14.9	-15.5	-37.7*	-2.2	-2.9
CCCCn1c(-c2ccc(F)c(F)c2)nc2cc3[nH]c(=O)c(C(C)C)nc3cc21	0.3	6.9	-1.4	-12.7	12.1
CC1=C(C(=O)OCc2ccc(C)cc2)C(c2cccc(F)c2F)CC(=O)N1 (stereo not drawn)	7.4	x	8.8	0.3	11.4
Cc1ccc(S(=O)(=O)N2CCCN(Cc3nc4ccccc4c(=O)[nH]3)CC2)cc1	3.5	0.0	-0.2	-4.0	-0.2
COc1cc(C[C@@H]2NCCc3cc(O)c(O)cc32)cc(OC)c1OC	x	x	x	x	-20.9
C/C(=N\OCC(=O)OCC(=O)NC(=O)c1ccccc1)c1ccc2c(c1)OCO2	3.1	5.0	-40.4*	0.8	-0.6
COc1cc(/C=C/C(=O)OCC(=O)Nc2cc(S(=O)(=O)N(C)C)ccc2Cl)ccc1O	6.8	-4.6	5.9	-3.0	0.0
O=C(NNC(=O)c1ccc2nonc2c1)Nc1ccc(Cl)cc1	-0.2	-69.1*	-28.0	2.2	-20.6
COc1ccc(C(=O)Nc2nnc(SCc3cc(=O)n4cc(Cl)ccc4n3)s2)cc1	-0.6	x	-0.1	-1.9	7.1
COc1ccc(C(=O)C(C)OC(=O)CCN2C(=O)C3CC=CCC3C2=O)cc1 (stereo not drawn)	0.5	-24.0	-35.0*	-0.1	-0.6
CSc1ccccc1NC(=O)CSc1n[nH]c(C)c1[N+](=O)[O-]	15.2	-13.5	3.7	-9.6	-13.7
CCOc1ccc(OCc2ccc(C(=O)N/N=C(\C)c3ccccn3)cc2)cc1	10.9	-80.5*	-12.5	-1.6	-26.3
CCOC(=O)N1CCc2c(sc3c2c(=O)n(-c2ccc(Cl)cc2)c(=O)n3CC(=O)c2ccc(F)cc2)C1	22.2	x	-31.3*	-3.6	7.4
COc1ccc(-n2nc([N+](=O)[O-])c(=NCCc3cccc(C)c3)n2O)cc1	3.5	u	-35.3*	2.9	-7.6
C/C(=N\N=C(N)N)c1cccc(Cl)c1	5.2	4.9	-47.3*	-10.3	-11.8
Cc1ccc(/C=N/n2c(-c3cccc(Cl)c3)n[nH]c2=S)o1	-1.1	3.9	-34.8*	-2.4	-4.3
CN(C)C1CN(Cc2cn(Cc3ccc(F)cc3)nn2)S(=O)(=O)C1 (stereo not drawn)	x	5.8	x	x	6.3
COCCCNC(=O)N1c2ccccc2Sc2ccccc21	0.0	1.1	-3.1	-7.2	1.9
O=C(NCc1ccco1)c1ccc(S(=O)(=O)N2CCCc3ccccc32)cc1	14.6	-28.4	-32.4*	-4.2	0.2
Cc1ccc(CNc2ncnc3onc(-c4ccc(F)cc4)c23)cc1	31.9*	x	-23.8	-5.2	0.4
CCCn1c(=N)c(C(=O)NC(C)c2ccccc2)cc2c(=O)n3ccccc3nc21 (stereo not drawn)	0.4	x	-4.0	1.0	1.4
COc1ccc(S(=O)(=O)N2c3ccccc3OCC2C)cc1 (stereo not drawn)	-1.1	-11.2	11.7	2.1	-7.0
NCC(O)(c1ccc(Cl)cc1)c1ccc(Cl)cc1	50.5*	1.8	-4.0	-8.9	4.0
Cc1cc(=O)[nH]c(SCC(=O)c2ccc(O)c(O)c2)n1	7.5	-4.2	-20.8	-1.0	30.7*
CCOP(=O)(c1ccccc1)c1nc(-c2ccc(F)cc2)oc1N1CCCCC1 (stereo not drawn)	32.9*	30.1	3.9	-4.1	0.3
SMILES	D1 agonist	D3 antag	D1 antagonist	D1 potentiator	D3 ag
CCC1CCCCN1C(=O)c1cc(COc2ccc(-n3cncn3)cc2)on1 (stereo not drawn)	16.8	10.4	-34.1*	-10.4	12.2
Cc1cc(C)n2ncc(C(=O)Nc3ccc(Cl)c(Cl)c3)c2n1	-1.2	2.4	-4.6	3.0	-2.1
CCN(CC)CCCN(C(=O)c1ccco1)c1nc(-c2ccc(C)cc2)cs1	6.2	u	-6.4	-7.8	-16.5
CCOc1ccccc1-n1nnnc1SCC(=O)N(C)C1CCS(=O)(=O)C1 (stereo not drawn)	x	-19.4	x	x	-1.4
Cc1ccc(N2C(S)=C(C#N)C(=O)NC2c2ccco2)cc1 (stereo not drawn)	2.3	-1.6	-47.0*	-5.9	-6.1
COc1ccc(CC(CC(=O)O)C(=O)NCc2ccccc2)cc1 (stereo not drawn)	1.5	-68.8*	16.0	-2.6	-8.7
CC1CCN(C(C)C(=O)Nc2ccccc2-c2ccccc2)CC1 (stereo not drawn)	1.7	-56.0*	53.4	4.7	-6.0
CC(C)c1cccc(C(C)C)c1NC(=O)CN1C(=O)NC2(CCCC2)C1=O	2.6	0.0	-5.8	-0.6	6.1
CCC(=O)N/C=C/n1cnc2cc(C(F)(F)F)ccc21	5.8	-12.6	-23.0	-5.2	-1.9
COc1ccc(CCC(=O)NCCc2ccc(OC)c(OC)c2)cc1	4.5	6.2	-6.7	-9.9	6.1
